Experimental data from PubChem BioAssay (NCI).
Values joined by “and” are separate entries in the source; they are usually repeats but may differ in a detail not shown here. Identical values can stand only once. About 83,000 compounds went through this panel and 20% of them were active in at least one assay; those are over-represented in the sample as a whole.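 In brief: 96-well plates, 48 h treatment, single concentration, percent growth endpoint.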 Unmarked numbers belong to inactive results. Active and inactive are the calls of the source. The calls were made as follows: active = growth percent below 10; inactive = the rest.

The compounds below were run on NCI-H226 lung (assay: NCI-60 one-dose screen, 48 h (100 = growth as untreated, 0 = no growth, -100 = all killed)). Details: 10 µM unless noted.

| Compound | growth |
| --- | --- |
| O=c1ccc(Cn2c(C(F)(F)F)cc3c(Cl)ncnc32)c[nH]1 | 116% |
| CC[C@]12C=CCN3CC[C@]4(C(=C(C(=O)OC)C1)Nc1cc(OC)c([C@@H]5[C@H]6O[C@H]6[C@@]6(CC)CC(C(=O)OC)=C7Nc8cc(O)ccc8[C@@]78CCN5[C@@H]68)cc14)[C@@H]32 | -58.1% (active) |
| COc1ccc2[nH]cc(-c3cc4nc(-c5cn(C)c6ncccc56)cc(N)n4n3)c2c1 | 92.6% |
| COc1ccc2[nH]c(=O)cc(-n3ncc(C(=O)/C=C/c4cc(OC)c(OC)c(OC)c4)c3C)c2c1 | -21.7% (active) |
| COc1ccc(/C=C/c2nc3ccccc3n3c(-c4cccc([N+](=O)[O-])c4)nnc23)cc1 | -14.8% (active) |
| O=C(Nc1ccc(Cl)c(C(F)(F)F)c1)N1CCN(c2cc(-c3cn(-c4ccccc4)nc3-c3cccc(O)c3)ccn2)CC1 | -16.2% (active) |
| O=C1Nc2ccccc2/C1=C/C(=O)c1cc2ccccc2oc1=O | 93.7% |
| CN1CCN(C(=O)Oc2cc3c(c4ccccc24)[C@H](CCl)CN3C(=O)c2cc3cc(OCCCN4CCC4)ccc3[nH]2)[C@H]2CSSC[C@H]21 | -14.5% (active) |
| NS(=O)(=O)c1ccc(Nc2nc(N/N=C/c3cc(Br)c(O)c(Br)c3)nc(Nc3ccccc3)n2)cc1 | 54.7% |
| COc1ccc2c(c1)C(Sc1ccc(Cl)cc1)c1c(nc(N)c(C#N)c1N)O2 (stereo not drawn) | 64.9% |
| CS(=O)(=O)Nc1cccc(-n2c(COc3ccc(OC(F)(F)F)cc3)nc3ccccc32)c1 | 83.3% and 103% |
| OCCn1cc(-c2nc3ccc4[nH]ncc4c3c3c2CCCC3)cn1 | 17.9% |
| Cn1cc(-c2cc(N)n3nc(-c4c[nH]c5ccc(F)cc45)cc3n2)c2cccnc21 | -67.5% (active) |
| COc1ccc2c(c1)N=c1c-2cc2c(O)[nH]c(=S)n2c1=O | 46.1% |
| O=C(NN1C(=O)/C(=C/C=C/c2ccc([N+](=O)[O-])o2)SC1=S)c1ccncc1 | -52.7% (active) |
| Cn1cc(-c2cc(N)n3nc(-c4c[nH]c5ccccc45)cc3n2)c2cc(Br)ccc21 | -11.9% (active) |
| Cn1cc(-c2cc(N)n3nc(-c4c[nH]c5ccccc45)cc3n2)c2ccccc21 | -38.6% (active) |

| Compound | growth |
| --- | --- |
| O=C1c2cccc3c(N4CCN(c5ccccc5)CC4)ccc(c23)C(=O)N1c1cccc(-c2nn(-c3ccccc3)cc2-c2nc3ccccc3s2)c1 | 82% |
| O=C(c1ccc(O)cc1)C1[C@H](c2ccccc2Br)[C@@H](c2ccccc2)NC12C(=O)Nc1ccccc12 (stereo partly drawn) | 53.3% |
| COc1ccc(-c2cc(C(=O)N=Nc3c(O)[nH]c4ccc(Cl)cc34)c3ccccc3n2)cc1 | 81.8% |
| CC(C)(C)OC(=O)N1CCC2(CC1)Oc1ccccc1[C@H]1CC(c3ccc(Br)cc3)=NN12 | 79% |
| Cc1cc(C(NC(=O)CCCCCNc2cccc3c2C(=O)N(C2CCC(=O)CC2=O)C3=O)c2cccc(N(C)C)c2)c(O)c2ncccc12 (stereo not drawn) | -1.45% (active) |
| O=C(c1ccc(O)cc1)C1[C@H](c2ccc(Cl)cc2)[C@@H](c2ccccc2)NC12C(=O)Nc1ccc(Br)cc12 (stereo partly drawn) | -54.7% (active) |
| Cc1ccc(C(=O)C[n+]2cccc3c4ccccc4ccc32)cc1 | 36.3% |
| C#CCN(C)CCCOc1ccc(N(CC)C(=O)c2cc(C(C)C)c(O)cc2O)cc1Cl | -13.8% (active) |
| O=C(OCCOCCO)N(c1cccc(Br)c1)c1nc(SCCN2CCOCC2)nc2c1cnn2CC(Cl)c1ccc(Br)cc1 (stereo not drawn) | 32.1% |
| COc1ccc(-c2nc3ccc(-c4nnc(SCC(=O)Nc5ccc(/C(C)=N\O)cc5)o4)cc3[nH]2)cc1 | 77.5% |
| Clc1ccc2c(NCCNC34CC5CC(CC(C5)C3)C4)ccnc2c1 | -24.4% (active) |
| CCOc1ccc(-c2cc(-c3cc(C(C)C)c(O)cc3C)nn2-c2ccc(S(N)(=O)=O)cc2)cc1 | 67.4% |
| Cc1ccc(N=Nc2c(N)nn3c(-c4cc5cc(Br)ccc5oc4=O)ccnc23)cc1 | -26.3% (active) |
| COc1ccc(SC2c3cc(OC)ccc3Oc3nc(N)c(C#N)c(N)c32)cc1 (stereo not drawn) | 87.1% |
| O=C1Nc2ccc(F)cc2/C1=C/C(=O)c1cc2ccccc2oc1=O | 86% |
| COc1ccc2[nH]cc(-c3cc(N)n4nc(-c5c[nH]c6ccccc56)cc4n3)c2c1 | 74.5% |
